High-throughput results as filed in PubChem BioAssay.
This is a sample that favours compounds with a hit; in the whole collection about 2.3% have one here.
SENP8 block-1: SENP8 (human) protease inhibition. Q96LD8. recombinant SENP8, Nedd8 substrate fluorescence. inhibition, % at 20 µM. 360,000 tested, 0.64% active. AID 602440; in the data active = inhibition mostly above about 40%, no sharp cut-off; inactive = mostly below about 27%
Target sequence (Q96LD8 whole entry, looked up): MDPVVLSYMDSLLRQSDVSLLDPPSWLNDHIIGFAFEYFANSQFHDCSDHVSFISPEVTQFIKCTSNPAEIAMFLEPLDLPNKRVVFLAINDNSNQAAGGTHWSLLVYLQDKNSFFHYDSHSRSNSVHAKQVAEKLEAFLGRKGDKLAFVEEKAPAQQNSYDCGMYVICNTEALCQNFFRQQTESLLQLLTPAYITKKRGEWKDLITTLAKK
HSP90 inh: HSP90 refolding inhibition in rabbit reticulocyte lysate; luciferase refolding luminescence, 3 h; inhibition, % at 5.6 µM; 290,000 tested, 0.91% active; AID 1789;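 active = inhibition above the screen-wide mean plus 3 SD, computed separately per campaign, cut at about 16% in these data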;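 also: inhibitors lower the luminescence because luciferase stays unfolded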
SENP6 block: blocks the human protease SENP6 | Q9GZR1 | 330,000 tested, 1.8% active | inhibition, % at 10 µM | AID 2599 | Recombinant SENP6 catalytic domain, aminoluciferin luminescence;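 active = inhibition above about 50% at the single tested dose, limit read from the data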
LGR2 inh: Drosophila LGR2 receptor signaling inhibition; HEK293 LGR2, CRE-luciferase, bursicon-stimulated, 4 h; inhibition, % at 9.99 µM; 380,000 tested, 0.35% active; AID 720647;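 active = drop in luminescence signal, shown as inhibition above about 50% in the replicate tests, limit read from the data, passing the limit was not always enough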;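 also: agonist challenge used bursicon conditioned medium at about half maximal strength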
SENP8 block-2: blocks the human protease SENP8; Q96LD8; inhibition, % at 10 µM; purified SENP8, Z-RLRGG-aminoluciferin cleavage, luminescence; 330,000 tested, 1.2% active; in the data active = inhibition above about 50%
SENP7 block: inhibitors of human SENP7 protease; Q9BQF6; recombinant SENP7, Z-RLRGG-aminoluciferin luminescence, 40 min; inhibition, % at 5 µM; 330,000 tested, 1.5% active;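 active = inhibition above about 50% at the single test dose, limit read from the data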
Target sequence (Q9BQF6 706-1050 limits assumed): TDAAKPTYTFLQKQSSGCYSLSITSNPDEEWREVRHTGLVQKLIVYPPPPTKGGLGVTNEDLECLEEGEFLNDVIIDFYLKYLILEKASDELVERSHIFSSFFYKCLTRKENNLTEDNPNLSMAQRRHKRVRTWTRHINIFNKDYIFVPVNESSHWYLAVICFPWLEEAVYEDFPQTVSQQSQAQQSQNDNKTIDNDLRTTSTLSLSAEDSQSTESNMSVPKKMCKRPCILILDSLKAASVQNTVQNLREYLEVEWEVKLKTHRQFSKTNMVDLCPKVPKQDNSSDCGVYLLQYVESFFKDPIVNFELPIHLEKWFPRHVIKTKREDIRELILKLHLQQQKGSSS
SENP8 conf: human SENP8 inhibition, confirmed; 6,200 tested, 40% active; shares compounds with SENP7 block; inhibition, % at 12.5 µM; Recombinant SENP8, Z-RLRGG-aminoluciferin luminescence, 60 min;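 active = mean inhibition across replicates above about 50%, limit read from the data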
SENP6 confirm: human SENP6 inhibition, confirmed; shares compounds with SENP7 block; recombinant SENP6, Z-RLRGG-aminoluciferin luminescence; inhibition, % at 12.5 µM; 6,200 tested, 58% active; AID 488915
SENP7 conf: confirmation of human SENP7 protease inhibitors; shares compounds with SENP7 block; recombinant SENP7, Z-RLRGG-aminoluciferin luminescence, 40 min; inhibition, % at 12.5 µM; 6,200 tested, 69% active
Casp3 SENP sel: selectivity test for SENP inhibitors: human caspase-3 inhibition. shares compounds with SENP7 block. purified caspase-3, Z-DEVD-aminoluciferin luminescence, 60 min. inhibition, % at 12.5 µM. 6,200 tested, 60% active. AID 488918;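 active = mean inhibition above about 50%, limit read from the data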
Luc interf: interferes with luciferase luminescence in SENP counter-screen. inhibition, % at 12.5 µM. Pre-incubated SENP8/Z-RLRGG-aminoluciferin, luciferase luminescence interference. shares compounds with SENP7 block. 6,200 tested, 39% active;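 active = mean inhibition above about 50% when retested at one dose, limit read from the data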
Numbers stand for hits; i = inactive; nt = no result shown.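 The calls were made as follows, unless noted: active = mean inhibition above about 50% in the one-dose retest (limit read from the data); inactive = the rest.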

SMILES | SENP8 block-1 | HSP90 inh | SENP6 block | LGR2 inh | SENP8 block-2 | SENP7 block | SENP8 conf | SENP6 confirm | SENP7 conf | Casp3 SENP sel | Luc interf
COc1ccccc1/C=N/Nc1nccnc1Cl | i | i | 90 | i | 85 | 91 | 86 | 85 | 98 | 95 | 89
Cc1cccc(/C=C2\CCC(=C3SCCCS3)C2=O)c1 | i | i | 91 | nt | 93 | 92 | i | i | i | i | i
COc1ccc(-c2coc3cc(O)c(OC)cc3c2=O)cc1 | i | nt | i | i | i | 53 | i | i | 75 | 75 | 56
c1csc(-c2cn3ccc4ccccc4c3n2)c1 | i | i | 89 | i | 80 | 86 | i | 90 | 99 | 82 | 84
C[C@H]1CN([C@@H](C)CO)C(=O)c2cccc(NS(=O)(=O)c3ccc(F)cc3)c2O[C@H]1CN(C)CC1CCCCC1 | nt | nt | nt | i | nt | nt | nt | nt | nt | nt | nt
CCCNC(=O)N1C[C@@H](O)COC[C@@H]2O[C@H](CC(=O)N[C@@H]3CCN(Cc4ccccc4)C3)CC[C@H]21 | nt | nt | nt | i | nt | nt | nt | nt | nt | nt | nt
O=C(NCC[C@H]1CC[C@H](NS(=O)(=O)c2ccc(F)cc2)[C@H](CO)O1)c1ccccc1F | nt | nt | nt | i | nt | nt | nt | nt | nt | nt | nt
CC1=NN(C(N)=S)C(=O)C1N=Nc1ccccc1Cl (stereo not drawn) | 41.8 | i | 88.5 | i | 83.4 | 52.8 | i | 89.9 | 97.9 | 82.4 | i
CCCN(Cc1cc(=O)[nH]c2ccccc12)C(=O)CC | i | i | 98 | i | i | i | i | i | i | i | i
O=C(C1CCC1)N1CC(=O)N2[C@H](CO)[C@H](c3ccc(-c4ccccc4F)cc3)[C@@H]2C1 | nt | nt | nt | i | nt | nt | nt | nt | nt | nt | nt
COc1cc(C(=O)O)ccc1OCc1ccccc1 | nt | nt | nt | i | nt | nt | nt | nt | nt | nt | nt
O=C(C[C@H]1CC[C@@H]2[C@H](COC[C@H](O)CN2C(=O)c2ccccc2F)O1)N1CCOCC1 | nt | nt | nt | i | nt | nt | nt | nt | nt | nt | nt
COc1cc(NC(=O)c2csc3c2CCCC3)ncn1 | i | i | 61 | i | i | i | i | i | i | i | i
O=C1C(=C(O)c2ccccc2)C(=O)c2ccccc21 | 66 | i | 74 | i | i | i | i | i | i | i | i
Clc1cc(Cl)c2nc(N3CCCCC3)sc2c1 | i | i | 67 | nt | i | i | i | i | i | i | i
COc1ccc(NC(=O)Nc2cccc3c2O[C@@H](CN(C)S(=O)(=O)c2ccccc2)[C@H](C)CN([C@@H](C)CO)C3=O)cc1 | nt | nt | nt | i | nt | nt | nt | nt | nt | nt | nt
C[C@@H]1CCCCO[C@H](CN(C)C(=O)CCCN(C)C)[C@@H](C)CN([C@H](C)CO)C(=O)c2cc(NC(=O)C3CCCCC3)ccc2O1 | nt | nt | nt | i | nt | nt | nt | nt | nt | nt | nt
CN1c2ccc(Br)cc2[C@@H]2[C@@H](CCN2S(=O)(=O)c2cccc(F)c2)[C@@H]1CO | nt | nt | nt | i | nt | nt | nt | nt | nt | nt | nt
Cc1ccnc(NC(=O)COc2ccc3c(c2)CCC3)c1 | i | nt | 82 | i | 94 | 94 | 87 | 86 | 98 | 91 | 84
COc1ccc(-n2ncc3c(SCC(=O)N4CCN(c5ccccc5OC)CC4)ncnc32)cc1 | i | i | i | nt | 69 | i | i | i | i | i | i
O=c1c2cc(C(F)(F)F)ccc2sn1-c1ccccc1 | i | nt | nt | i | nt | nt | nt | nt | nt | nt | nt
CCOC(=O)CSC1=NC(=O)/C(=C/c2ccc(OC)cc2)S1 | i | i | 77 | nt | i | i | i | i | i | i | i
CN1C(=O)CC(Nc2cccc3cccc(N)c23)C1=O (stereo not drawn) | i | i | i | nt | i | 61 | i | i | i | i | i
N#Cc1cnc2sc3ccccc3n2c1=N | i | i | 94 | nt | 93 | 79 | 95 | 96 | 100 | 97 | 94
Nc1ccc(-c2cnc3ccccc3n2)cc1 | i | nt | 62 | nt | 55 | 62 | 59 | 55 | 86 | 75 | 61
SMILES | SENP8 block-1 | HSP90 inh | SENP6 block | LGR2 inh | SENP8 block-2 | SENP7 block | SENP8 conf | SENP6 confirm | SENP7 conf | Casp3 SENP sel | Luc interf
O=c1c2cc(F)ccc2sn1-c1ccccc1 | i | nt | 83.7 | i | 75.4 | i | 83.3 | 84.4 | 96.4 | 87.9 | 77.4
CO[C@H]1CN(C)C(=O)c2cc(NC(=O)Nc3ccccc3F)ccc2OC[C@@H](C)NC[C@@H]1C | nt | nt | nt | i | nt | nt | nt | nt | nt | nt | nt
COc1nc(-c2ccc(C)cc2)ccc1-c1noc(-c2ccco2)n1 | i | i | i | nt | i | i | nt | nt | nt | nt | nt
COc1ccc2c(c1)CC/C2=N\OC(=O)c1cccc(C)c1 | i | i | 86 | i | 72 | 84 | i | i | i | i | i
Cc1cc(=O)[nH]c(N=N/C(=N/Nc2ccc(O)cc2)c2ccccc2)n1 | i | i | 61 | nt | i | i | i | i | i | i | i
Cc1ccccc1Nc1nnc(SCC(=O)NCc2ccco2)s1 | i | i | i | nt | i | i | nt | nt | nt | nt | nt
CC(=O)c1cccc(NC(=O)c2oc(C)nc2C)c1 | i | i | i | nt | i | i | nt | nt | nt | nt | nt
C[C@@H]1CN([C@@H](C)CO)C(=O)c2cc(C3=CCCCC3)cnc2O[C@H]1CN(C)C(=O)c1ccccc1 | nt | nt | nt | i | nt | nt | nt | nt | nt | nt | nt
O=c1oc2cc(O)ccc2c2oc3cc(O)ccc3c12 | i | i | 74 | i | 69 | i | i | i | 89 | 63 | i
COc1ccc(C(=O)NC(=S)Nc2nc(C)c(C(=O)N(C)C)s2)cc1 | i | i | i | i | i | i | nt | nt | nt | nt | nt
O=C(CC(F)(F)F)N1C[C@H]2[C@@H](c3ccccc31)[C@H](CO)N2C(=O)C1CCCC1 | nt | nt | nt | i | nt | nt | nt | nt | nt | nt | nt
COCCNC(=O)C[C@@H]1C[C@H]2c3cc(NC(=O)Nc4ccccc4)ccc3O[C@H]2[C@H](CO)O1 | nt | nt | nt | i | nt | nt | nt | nt | nt | nt | nt
CCCNC(=O)N1C[C@H](C)[C@H](OC)CN(C)C(=O)c2ccc(NS(C)(=O)=O)cc2OC[C@H]1C | nt | nt | nt | i | nt | nt | nt | nt | nt | nt | nt
C[C@H](CO)N1C[C@H](C)[C@H](CN(C)Cc2ccc(C(=O)O)cc2)Oc2c(NC(=O)Nc3ccccc3)cccc2C1=O | nt | nt | nt | i | nt | nt | nt | nt | nt | nt | nt
CCOc1ccccc1NC(=O)n1ncc2c(C)cccc21 | i | i | i | i | i | i | nt | nt | nt | nt | nt
COC(=O)c1cccc(CSc2nc3ccccc3[nH]2)c1 | i | i | 65 | i | i | 72 | i | 50 | 83 | 64 | 68
CN(C)C(=O)C[C@H]1CC[C@H]2[C@@H](COC[C@H](O)CN2CC2CCCCC2)O1 | nt | nt | nt | i | nt | nt | nt | nt | nt | nt | nt
Oc1ccc(N=Nc2c(O)ccc3ccccc23)cc1 | i | i | 68.9 | i | 63.7 | i | 67.1 | 68.3 | 72.1 | i | i
COc1cc(NC(=O)c2ccc([N+](=O)[O-])o2)ccc1NC(=O)c1cccs1 | i | i | i | i | i | i | nt | nt | nt | nt | nt
